PubChem BioAssay AID1159580 (chemical genetic matrix, 2015)
Hit rate of the full screen: of about 5,500 compounds, about 2,000 (36%) were called active. Another 18% or so got no clear call; they are omitted. Cut-off read from the data, not from the text of the source: active = normalized growth mostly below about 0.91 (no sharp cut-off); inconclusive = no clear call, values can overlap the other calls; inactive = mostly above about 0.92. The list shows a part of the results.

Assay: chemical genetic growth profiling, strain panel (AID 1159580);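 note: tested at 20 µM; growth read once vehicle control cultures reached saturation at 30 °C; 1 = growth at the plate median or of vehicle wells; lower values mean less growth of the strain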
Conditions: growth OD

Measured: normalized growth

COC(=O)[C@H]1[C@H]2C[C@@H]3c4[nH]c5cc(OC)ccc5c4CCN3C[C@H]2C[C@@H](OC(=O)c2cc(OC)c(OC)c(OC)c2)[C@@H]1OC
inactive: S. cerevisiae deletion strains, locus YKL009W, strain mrt4, active compounds read low 1.02 | S. cerevisiae deletion strains, locus YKL068W, active compounds read low 1.01 | S. cerevisiae deletion strains, locus YKL085W, strain MDH1 (second series), active compounds read low 1.01 | S. cerevisiae deletion strains, locus YKL085W, strain MDH1, active compounds read low 1.01 | S. cerevisiae deletion strains, locus YKL160W, strain elf1, active compounds read low 0.961 | S. cerevisiae deletion strains, locus YKL190W, strain CNB1, active compounds read low 0.967 | S. cerevisiae deletion strains, locus YKR001C, strain vps1, active compounds read low 1.03 | S. cerevisiae deletion strains, locus YKR026C, strain gcn3, active compounds read low 0.99 | S. cerevisiae deletion strains, locus YKR091W, strain srl3, active compounds read low 0.982 | S. cerevisiae deletion strains, locus YLL001W, strain dnm1, active compounds read low 1.02 | S. cerevisiae deletion strains, locus YLL026W, active compounds read low 0.975 | S. cerevisiae deletion strains, locus YLL041C, strain sdh2, active compounds read low 0.983 | S. cerevisiae deletion strains, locus YLR027C, strain aat2, active compounds read low 0.986 | S. cerevisiae deletion strains, locus YLR039C, strain RIC1, active compounds read low 1.05 | S. cerevisiae deletion strains, locus YLR058C, strain SHM2, active compounds read low 0.999 | S. cerevisiae deletion strains, locus YLR102C, strain apc9, active compounds read low 1 | S. cerevisiae deletion strains, locus YLR113W, strain HOG1, active compounds read low 0.971 | S. cerevisiae deletion strains, locus YLR221C, strain rsa3, active compounds read low 1.02 | S. cerevisiae deletion strains, locus YLR258W, strain gsy2, active compounds read low 0.965 | S. cerevisiae deletion strains, locus YLR262C, strain YPT6 (second series), active compounds read low 1 | S. cerevisiae deletion strains, locus YLR262C, strain YPT6, active compounds read low 1.05 | S. cerevisiae deletion strains, locus YLR268W, strain sec22, active compounds read low 1.04 | S. cerevisiae deletion strains, locus YLR320W, strain mms22, active compounds read low 0.978 | S. cerevisiae deletion strains, locus YLR330W, strain CHS5, active compounds read low 1 | S. cerevisiae deletion strains, locus YLR342W, strain FKS1 (second series), active compounds read low 0.951 | S. cerevisiae deletion strains, locus YLR342W, strain FKS1, active compounds read low 0.959 | S. cerevisiae deletion strains, locus YLR357W, strain rsc2, active compounds read low 0.977 | S. cerevisiae deletion strains, locus YLR370C, strain arc18, active compounds read low 0.976 | S. cerevisiae deletion strains, locus YLR371W, strain rom2, active compounds read low 1.01 | S. cerevisiae deletion strains, locus YLR384C, strain iki3, active compounds read low 0.989 | S. cerevisiae deletion strains, locus YLR418C, strain cdc73, active compounds read low 0.977 | S. cerevisiae deletion strains, locus YML016C, strain PPZ1, active compounds read low 1 | S. cerevisiae deletion strains, locus YML032C, strain rad52, active compounds read low 1.02 | S. cerevisiae deletion strains, locus YML120C, strain ndi1, active compounds read low 1 | S. cerevisiae deletion strains, locus YML124C, strain tub3, active compounds read low 1.02 | S. cerevisiae deletion strains, locus YMR058W, strain fet3, active compounds read low 0.986 | S. cerevisiae deletion strains, locus YMR078C, strain ctf18, active compounds read low 1.01 | S. cerevisiae deletion strains, locus YMR125W, strain sto1, active compounds read low 0.986 | S. cerevisiae deletion strains, locus YMR129W, active compounds read low 0.981 | S. cerevisiae deletion strains, locus YMR205C, strain PFK2, active compounds read low 0.982 | S. cerevisiae deletion strains, locus YMR223W, strain ubp8, active compounds read low 0.995 | S. cerevisiae deletion strains, locus YMR231W, strain pep5, active compounds read low 1 | S. cerevisiae deletion strains, locus YMR263W, strain SAP30, active compounds read low 0.979 | S. cerevisiae deletion strains, locus YMR307W, strain GAS1, active compounds read low 0.912 | S. cerevisiae deletion strains, locus YNL067W, strain RPL9B, active compounds read low 0.994 | S. cerevisiae deletion strains, locus YNL071W, strain lat1, active compounds read low 0.971 | S. cerevisiae deletion strains, locus YNL128W, strain TEP1, active compounds read low 1 | S. cerevisiae deletion strains, locus YNL153C, strain GIM3, active compounds read low 1 | S. cerevisiae deletion strains, locus YNL183C, strain NPR1, active compounds read low 0.949 | S. cerevisiae deletion strains, locus YNL209W, strain ssb2, active compounds read low 0.984 | S. cerevisiae deletion strains, locus YNL233W, strain BNI4, active compounds read low 0.997 | S. cerevisiae deletion strains, locus YNL248C, strain rpa49, active compounds read low 0.955 | S. cerevisiae deletion strains, locus YNL250W, strain rad50, active compounds read low 1.01 | S. cerevisiae deletion strains, locus YNL271C, strain bni1, active compounds read low 1.02 | S. cerevisiae deletion strains, locus YNL298W, strain CLA4, active compounds read low 1.02 | S. cerevisiae deletion strains, locus YNL307C, strain MCK1, active compounds read low 1.01 | S. cerevisiae deletion strains, locus YNL322C, strain KRE1 (second series), active compounds read low 0.976 | S. cerevisiae deletion strains, locus YNL322C, strain KRE1, active compounds read low 0.995 | S. cerevisiae deletion strains, locus YNR049C, strain mso1, active compounds read low 0.972 | S. cerevisiae deletion strains, locus YNR052C, strain pop2, active compounds read low 1 | S. cerevisiae deletion strains, locus YOL006C, strain TOP1, active compounds read low 0.989 | S. cerevisiae deletion strains, locus YOL012C, strain htz1 0.714 | S. cerevisiae deletion strains, locus YOL147C, strain pex11, active compounds read low 1.02 | S. cerevisiae deletion strains, locus YOR001W, strain rrp6, active compounds read low 1.03 | S. cerevisiae deletion strains, locus YOR061W, strain CKA2, active compounds read low 0.999 | S. cerevisiae deletion strains, locus YOR069W, strain VPS5, active compounds read low 1 | S. cerevisiae deletion strains, locus YOR070C, strain gyp1, active compounds read low 0.983 | S. cerevisiae deletion strains, locus YOR080W, strain dia2, active compounds read low 0.982 | S. cerevisiae deletion strains, locus YOR083W, strain WHI5, active compounds read low 0.948 | S. cerevisiae deletion strains, locus YOR106W, strain vam3, active compounds read low 0.947 | S. cerevisiae deletion strains, locus YOR136W, strain idh2, active compounds read low 1.02 | S. cerevisiae deletion strains, locus YOR144C, strain elg1, active compounds read low 1.01 | S. cerevisiae deletion strains, locus YOR184W, strain ser1, active compounds read low 1.04 | S. cerevisiae deletion strains, locus YOR231W, strain MKK1, active compounds read low 0.983 | S. cerevisiae deletion strains, locus YOR265W, strain rbl2, active compounds read low 0.988 | S. cerevisiae deletion strains, locus YOR270C, strain vph1, active compounds read low 0.969 | S. cerevisiae deletion strains, locus YOR290C, strain snf2, active compounds read low 0.948 | S. cerevisiae deletion strains, locus YOR316C, strain cot1, active compounds read low 1.01 | S. cerevisiae deletion strains, locus YPL051W, strain arl3, active compounds read low 0.979 | S. cerevisiae deletion strains, locus YPL055C, strain LGE1, active compounds read low 0.972 | S. cerevisiae deletion strains, locus YPL078C, strain atp4, active compounds read low 0.972 | S. cerevisiae deletion strains, locus YPL106C, strain sse1, active compounds read low 0.895 | S. cerevisiae deletion strains, locus YPL240C, strain hsp82, active compounds read low 0.992 | S. cerevisiae deletion strains, locus YPL241C, strain CIN2, active compounds read low 0.997 | S. cerevisiae deletion strains, locus YPL256C, strain CLN2, active compounds read low 0.983 | S. cerevisiae deletion strains, locus YPR119W, strain clb2, active compounds read low 1.01 | S. cerevisiae deletion strains, locus YPR141C, strain kar3, active compounds read low 1.02 | S. cerevisiae deletion strains, locus YPR163C, strain tif3, active compounds read low 1.02 | S. cerevisiae deletion strains, locus YPR167C, strain met16, active compounds read low 1.01 | S. cerevisiae deletion strains, strain wtn01, active compounds read low 1.01 | S. cerevisiae strains, strain wild type, active compounds read low 0.986
